Values joined by “and” are separate entries in the source; they are usually repeats but may differ in a detail not shown here. Equal values may be shown once. Results filed as inconclusive are left out. Active and inactive are the calls of the source.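 How the source made its calls, unless noted: active means z-score of at least 1.8 in each of two replicates, scored against plate mean and spread of sample wells; inactive means the rest.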
How the values were obtained:
[1] = tested on: Neuropilin-2 / VEGF-C interaction (human); test: inhibitors of NRP2–VEGF-C binding, biochemical, microplate binding format, z-score (AID 743281; call rule not given here); conditions: microplate NRP2/VEGF-C binding assay; stronger effect = lower value
[2] = viability rescue of complex I mutant cybrids, primary screen, cell-based, galactose medium, ATP luminescence (AID 1645843); conditions: complex I mutant cybrid cells, 72 h, stronger effect = higher value;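 further: positive z means more ATP and so rescue of galactose-driven cybrid death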
[3] = growth inhibition of DIPG glioma cells, dose response, cell-based, SU-DIPG-XIII, MIPE4.0, CellTiter-Glo, qHTS (AID 1347061; cut-off not given, nearly all actives have AC50 up to about 37 µM;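 further: cells exposed to compound for 48 hours before readout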); conditions: SU-DIPG-XIII viability, CellTiter-Glo ATP luminescence
[4] = SU-DIPG-VI glioma cell viability, MIPE4.0 library, CellTiter-Glo luminescence, qHTS (AID 1347066; cut-off not given, nearly all actives have AC50 up to about 30 µM;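 further: cells exposed to compound for 48 hours before readout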); conditions: CellTiter-Glo ATP luminescence
[5] = target: NAD(+) hydrolase SARM1 (Homo sapiens) (UniProt Q6SZW1); test: SARM1 TIR NADase inhibitors, cell lysate, NAD-Glo luminescence (AID 1508614;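 active means compound whose remaining NAD level is above about 45 nM, limit read from the data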); conditions: SAM-TIR HEK293T lysate NADase, at 1 µM, stronger effect = higher value
Sequence of NAD(+) hydrolase SARM1 (Homo sapiens) (Q6SZW1 whole entry, looked up): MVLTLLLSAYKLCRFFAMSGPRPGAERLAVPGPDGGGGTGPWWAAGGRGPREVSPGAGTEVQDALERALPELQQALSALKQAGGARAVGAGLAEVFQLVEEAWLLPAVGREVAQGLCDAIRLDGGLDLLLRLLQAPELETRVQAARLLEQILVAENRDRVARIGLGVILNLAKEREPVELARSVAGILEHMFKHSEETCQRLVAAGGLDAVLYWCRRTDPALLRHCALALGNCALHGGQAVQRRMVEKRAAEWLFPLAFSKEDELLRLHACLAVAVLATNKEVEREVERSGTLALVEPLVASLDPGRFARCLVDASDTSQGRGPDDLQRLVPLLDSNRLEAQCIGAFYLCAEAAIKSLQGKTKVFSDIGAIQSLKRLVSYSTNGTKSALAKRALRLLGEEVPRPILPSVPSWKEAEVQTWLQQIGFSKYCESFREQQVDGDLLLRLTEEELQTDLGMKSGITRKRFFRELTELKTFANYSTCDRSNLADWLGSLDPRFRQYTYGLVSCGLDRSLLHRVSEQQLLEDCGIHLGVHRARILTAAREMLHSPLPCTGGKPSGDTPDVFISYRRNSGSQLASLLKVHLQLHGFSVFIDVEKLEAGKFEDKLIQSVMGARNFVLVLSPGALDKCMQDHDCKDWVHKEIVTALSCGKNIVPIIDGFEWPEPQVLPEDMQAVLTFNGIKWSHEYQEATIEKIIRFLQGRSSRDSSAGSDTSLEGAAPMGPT

[6] = growth inhibition of DIPG glioma cells, dose response, cell-based, JHH-DIPG-1, MIPE4.0, CellTiter-Glo, qHTS (AID 1347062; cut-off not given, nearly all actives have AC50 up to about 27 µM); conditions: JHH-DIPG-1 viability, CellTiter-Glo ATP luminescence
[7] = viability loss in pontine glioma line – cell-based, SU-DIPG-XXV, MIPE5.0, CellTiter-Glo, qHTS, dose response (AID 1347065; cut-off not given, nearly all actives have AC50 up to about 26 µM;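 further: cells exposed to compound for 48 hours before ATP readout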); conditions: CellTiter-Glo ATP luminescence
[8] = JHH-DIPG-1 glioma cell viability, MIPE5.0 library, CellTiter-Glo luminescence, qHTS (AID 1347067; cut-off not given, nearly all actives have AC50 up to about 26 µM;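 further: cells exposed to compound for 48 hours before readout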); conditions: JHH-DIPG-1 glioma viability, CellTiter-Glo ATP luminescence
[9] = SU-DIPG-XXV glioma cell viability, MIPE5.0 library, qHTS (AID 1347068; cut-off not given, nearly all actives have IC50 up to about 30 µM)
[10] = growth inhibition of DIPG glioma cells, dose response, cell-based, SU-DIPG-XVII, MIPE5.0, CellTiter-Glo, qHTS (AID 1347060; cut-off not given, nearly all actives have AC50 up to about 26 µM;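 on AC50: cells exposed to compound for 48 hours before viability readout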); conditions: SU-DIPG-XVII viability, CellTiter-Glo ATP luminescence
[11] = phospholipid biosynthesis inhibitors in animal cells, primary screen, cell-based, LOPAC library, screen 4 (AID 1347384; call rule not given here); conditions: phospholipid biosynthesis inhibition screen, at 10 µM
[12] = growth inhibition of DIPG glioma cells, dose response, cell-based, SU-DIPG-XIII, MIPE5.0, CellTiter-Glo, qHTS (AID 1347064; cut-off not given, nearly all actives have AC50 up to about 23 µM); conditions: SU-DIPG-XIII viability, CellTiter-Glo ATP luminescence
[13] = LFS_MB_P medulloblastoma growth inhibition, cell-based, chromothripsis tumors, cisplatin or BGB combos (AID 1671449; in the data active means inhibition above about 80%;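 further: cells exposed for 96 hours; 0% = vehicle DMSO and 100% = killing by high DMSO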); conditions: LFS_MB_P medulloblastoma cells
[14] = HDN33 neuroblastoma growth inhibition, cell-based, chromothripsis tumors, cisplatin or BGB combos (AID 1671450; in the data active means inhibition above about 80%;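 further: cells exposed to compound for four days; 0% = vehicle DMSO and 100% = cell killing by high DMSO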); conditions: HDN33 neuroblastoma cells, stronger effect = higher value
[15] = ICB984 medulloblastoma cell growth inhibition, synergistic combos for chromothripsis tumors, cisplatin or BGB combos (AID 1671451; call rule not given here;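 further: cells exposed for 96 hours before readout; 0% = vehicle DMSO and 100% = killing by high DMSO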); conditions: ICB984 medulloblastoma cells, drug combinations, stronger effect = higher value
[16] = HTB85 osteosarcoma cell growth inhibition, synergistic combos for chromothripsis tumors, BGB or cisplatin IC20 combos (AID 1671453; in the data active means inhibition above about 80%;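 further: cells exposed for 96 hours before readout; 0% = vehicle DMSO and 100% = high DMSO killing control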); conditions: HTB85 osteosarcoma cells, drug combinations, stronger effect = higher value
[17] = MDA-MB-436 breast carcinoma cell growth inhibition, synergistic combos for chromothripsis tumors, BGB or cisplatin combos (AID 1671458; call rule not given here;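 further: cells exposed for 96 hours; 0% = vehicle DMSO and 100% = killing by high DMSO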); conditions: MDA-MB-436 breast carcinoma growth inhibition, drug combinations, stronger effect = higher value
[18] = growth inhibition of BT084 medulloblastoma cells, cell-based, ICGC_MB145, cisplatin and BGB IC40 combos (AID 1671461; in the data active means inhibition above about 80%;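 further: cells exposed to drugs for 96 hours; 0% = vehicle DMSO and 100% = high DMSO full killing control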); conditions: drug combinations, stronger effect = higher value
[19] = growth inhibition of DIPG glioma cells, dose response, cell-based, SU-DIPG-IV, MIPE4.0, CellTiter-Glo, qHTS (AID 1347063; cut-off not given, nearly all actives have AC50 up to about 30 µM;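 further: compound exposure lasted 48 hours before the viability readout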); conditions: SU-DIPG-IV viability, CellTiter-Glo ATP luminescence

## COC(=O)C[C@](O)(CCCC(C)(C)O)C(=O)O[C@@H]1C(OC)=C[C@]23CCCN2CCc2cc4c(cc2[C@H]13)OCO4
[1]
  outcome: inactive
[2]
  z-score: -0.84 (inactive)

## CNCC[C@H](Oc1cccc2ccccc12)c1cccs1
[1]
  z-score: 0.369 (inactive) and 0.383 (inactive)
[3]
  AC50: 1.32 µM (active)
[4]
  outcome: inactive
[5]
  remaining NAD: 10 nM (inactive)

## CN1CCC[C@H]1c1cccnc1
[5]
  remaining NAD: 10 nM (inactive)
[2]
  z-score: 1.02 (inactive)

## O=C1c2c(O)cc(O)cc2O[C@H](c2ccc(O)c(O)c2)[C@H]1O
[1]
  z-score: -0.839 (inactive)
[6]
  outcome: inactive
[7]
  outcome: inactive
[4]
  outcome: inactive
[8]
  outcome: inactive
[9]
  outcome: inactive

## NC(Cc1cc(I)c(Oc2ccc(O)c(I)c2)c(I)c1)C(=O)O (stereo not drawn)
[2]
  z-score: -1.5 (inactive)

## CN(C)C1C(=O)C(C(N)=O)=C(O)C2(O)C(=O)C3=C(O)c4c(O)ccc(Cl)c4C(O)C3CC12 (stereo not drawn)
[2]
  z-score: -1.45 (inactive)

## CC(=O)OCC(=O)C12OC3(CCCC3)OC1CC1C3CCC4=CC(=O)C=CC4(C)C3(F)C(O)CC12C (stereo not drawn)
[2]
  z-score: -1.46 (inactive)

## CCC(C)n1ncn(-c2ccc(N3CCN(c4ccc(OCC5COC(Cn6cncn6)(c6ccc(Cl)cc6Cl)O5)cc4)CC3)cc2)c1=O (stereo not drawn)
[1]
  z-score: 0.805 (inactive)
[2]
  z-score: -1.48 (inactive) and 0.09 (inactive)

## CC1(C)SC2C(NC(=O)Cc3ccccc3)C(=O)N2C1C(=O)O (stereo not drawn)
[2]
  z-score: -0.1 (inactive)

## CC(C)c1ccc2c(c1)c(SC(C)(C)C)c(CC(C)(C)C(=O)O)n2Cc1ccc(Cl)cc1
[1]
  z-score: -2.97 (inactive)
[10]
  AC50: 18.6 µM (active)
[6]
  outcome: inactive
[7]
  AC50: 18.6 µM (active)
[8]
  AC50: 26.3 µM (active)
[9]
  outcome: inactive
[11]
  outcome: inactive
[2]
  z-score: -1.26 (inactive) and -1.88 (inactive)

## Cc1nnc(SCC2=C(C(=O)O)N3C(=O)C(NC(=O)Cn4cnnn4)C3SC2)s1 (stereo not drawn)
[2]
  z-score: -0.49 (inactive)

## CC1CC2C3CCC4=CC(=O)C=CC4(C)C3(F)C(O)CC2(C)C1(O)C(=O)CO (stereo not drawn)
[2]
  z-score: 1.66 (inactive)

## CCC(C)(C)N=C(NC#N)Nc1cccnc1
[1]
  z-score: -0.415 (inactive)
[2]
  z-score: 0.04 (inactive)

## COc1cc(C[C@@H](CO)[C@H](CO)Cc2ccc(O)c(OC)c2)ccc1O
[1]
  z-score: 0.125 (inactive)
[10]
  outcome: inactive
[12]
  outcome: inactive
[7]
  outcome: inactive
[8]
  outcome: inactive
[9]
  outcome: inactive

## Cc1onc(-c2ccccc2)c1C(=O)NC1C(=O)N2C1SC(C)(C)C2C(=O)O (stereo not drawn)
[2]
  z-score: 0.33 (inactive) and 0.12 (inactive)

## Nc1ccn([C@@H]2CS[C@H](CO)O2)c(=O)n1
[1]
  z-score: 0.62 (inactive)
[10]
  outcome: inactive
[12]
  outcome: inactive
[7]
  outcome: inactive
[8]
  outcome: inactive
[9]
  outcome: inactive
[5]
  remaining NAD: 10 nM (inactive)
[2]
  z-score: 1.21 (inactive)

## CC1(C)SC2C(NC(=O)C(N)c3ccccc3)C(=O)N2C1C(=O)O (stereo not drawn)
[2]
  z-score: 0.46 (inactive)

## C[C@H]1[C@@H](OC(=O)CCC(=O)O)O[C@@H]2OC3(C)CC[C@H]4[C@H](C)CC[C@@H]1[C@@]24OO3
[1]
  z-score: -0.982 (inactive)
[2]
  z-score: -2.11 (inactive)

## CCOC(=O)CCC(=O)OC1C(OC2C(C)C(OC3CC(C)(OC)C(O)C(C)O3)C(C)C(=O)OC(CC)C(C)(O)C(O)C(C)C(=O)C(C)CC2(C)O)OC(C)CC1N(C)C (stereo not drawn)
[2]
  z-score: 0.77 (inactive)

## CC(N)(Cc1ccc(O)c(O)c1)C(=O)O (stereo not drawn)
[11]
  outcome: inactive
[2]
  z-score: -1.27 (inactive) and -1.07 (inactive)

## NC(=O)c1ncn(C2OC(CO)C(O)C2O)n1 (stereo not drawn)
[2]
  z-score: 1.69 (inactive)
[13]; at 0.5 µM, stronger effect = higher value
  inhibition: -16.1% (inactive)
[13]; measured here: combination with BGB IC20, at 0.005 µM
  inhibition: -16.5%
[13]; measured here: combination with BGB IC40, at 0.005 µM
  inhibition: 25.4%
[13]; measured here: combination with BGB IC40, at 0.05 µM
  inhibition: -2.38%
[13]; measured here: combination with cisplatin, at 0.5 µM, stronger effect = higher value
  inhibition: -6.01%
[13]; measured here: combination with cisplatin, at 5 µM, stronger effect = higher value
  inhibition: -20.9%
[14]; BGB combo, at 5 µM
  inhibition: 31.2%
[14]; at 0.5 µM
  inhibition: 2.73% (inactive)
[14]; cisplatin combo, at 5 µM
  inhibition: -8.56%
[14]; measured here: with BGB IC20 combination, at 0.5 µM
  inhibition: 6.96%
[14]; measured here: with cisplatin IC20 combination, at 0.5 µM
  inhibition: 2.48%
[14]; single agent, at 5 µM
  inhibition: 14%
[15]; BGB IC20 combo, at 0.005 µM
  inhibition: 3.66%
[15]; BGB IC40 combo, at 0.005 µM
  inhibition: -0.335%
[15]; BGB IC40 combo, at 0.05 µM
  inhibition: 6.2%
[15]; at 0.5 µM
  inhibition: -10.2% (inactive)
[15]; cisplatin combo, at 0.05 µM
  inhibition: 6.2%
[15]; cisplatin combo, at 0.5 µM
  inhibition: -6.29%
[15]; cisplatin combo, at 5 µM
  inhibition: -17.4%
[15]; measured here: 5 uM single agent, at 5 µM
  inhibition: -2.81%
[16]; at 0.5 µM
  inhibition: 4.41% (inactive)
[16]; measured here: with BGB IC20, at 0.5 µM
  inhibition: -12.9%
[16]; measured here: with BGB IC20, at 5 µM
  inhibition: 10.8%
[16]; measured here: with cisplatin IC20, at 0.5 µM
  inhibition: 14.3%
[16]; measured here: with cisplatin IC20, at 5 µM
  inhibition: 0.254%
[16]; single agent, at 5 µM
  inhibition: 2.26%
[17]; at 0.5 µM
  inhibition: -5.54% (inactive)
[17]; measured here: BGB combination, at 0.5 µM
  inhibition: 2.04%
[17]; measured here: BGB combination, at 5 µM
  inhibition: -7.02%
[17]; measured here: cisplatin combination, at 0.5 µM
  inhibition: -11.9%
[17]; measured here: cisplatin combination, at 5 µM
  inhibition: 6.23%
[18]; at 0.5 µM
  inhibition: 6.99% (inactive)
[18]; cisplatin combination, at 0.5 µM
  inhibition: 12.1%
[18]; cisplatin combination, at 5 µM
  inhibition: -28.4%
[18]; measured here: BGB IC40 combination 0.05 uM, at 0.05 µM
  inhibition: 25.7%
[18]; single agent, at 5 µM
  inhibition: 8.51%

## COc1cc(C)c(/C=C/C(C)=C/C=C/C(C)=C/C(=O)O)c(C)c1C
[6]
  outcome: inactive
[7]
  AC50: 11.8 µM (active)
[8]
  outcome: inactive
[9]
  outcome: inactive
[2]
  z-score: -0.775 (inactive)

## C=CCc1ccc(O)c(-c2ccc(O)c(CC=C)c2)c1
[1]
  z-score: -0.759 (inactive)
[3]
  outcome: inactive
[19]
  AC50: 23.5 µM (active)
[2]
  z-score: -1.87 (inactive)

## CCOC(=O)[C@@H](CCc1ccccc1)N[C@@H](C)C(=O)N1CCC[C@H]1C(=O)O
[2]
  z-score: 0.835 (inactive)

## COc1ccnc(CS(=O)c2nc3cc(OC(F)F)ccc3[nH]2)c1OC (stereo not drawn)
[1]
  z-score: 0.437 (inactive)
[2]
  z-score: 0.63 (inactive)

## O=C(NC(CO)C(O)c1ccc([N+](=O)[O-])cc1)C(Cl)Cl (stereo not drawn)
[2]
  z-score: 0.48 (inactive)

Reference: PubChem BioAssay
